Hits are enriched below; roughly 5.4% of the tested compounds scored in any of these assays.
CtBP-E1A inh – qHTS Assay for Inhibitors of the CtBP/E1A Interaction. AlphaScreen GST-E1A/His-CtBP binding, 1536-well; stronger effect = lower value. activity change, % (concentration not given with the values). actives 0.49% (n = 340,000); in the data active = activity change below about -65%; inconclusive = mostly about -30% to -63%; note: % is set by controls: 0 for no effect and ±100 for the full control effect
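Homogeneous bead-based format: GST-tagged E1A captured on glutathione donor beads, His-tagged CtBP on nickel acceptor beads; compounds precede bead addition by 2 h at 37 °C.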
Six1-Eya2 inh – qHTS Assay for Inhibitors of the Six1/Eya2 Interaction; Homeobox protein SIX1 (Homo sapiens) + Protein phosphatase EYA2 (Homo sapiens), …; AlphaScreen GST-Six1/His-Eya2 binding, biochemical; stronger effect = lower value; activity change, % (no concentration beside the values); actives 0.56% (n = 360,000); AID 651725, 2012; in the data active = activity change below about -65%; inconclusive = mostly about -30% to -63%; note: % is set by controls: 0 for no effect and ±100 for the full control effect
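Six1/Eya2 binding was read as AlphaScreen signal after compounds were pinned into GST-Six1 plus His-tagged Eya2 (5X stock 250/500 nM) in pH 8.0 Tris/NaCl/TCEP buffer, beads added, then incubated 1 h, 37 C, dark.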
Gal4-VP16 FLuc – VP16 counterscreen qHTS for inhibitors of ROR gamma transcriptional activity; Drosophila S2 Gal4-VP16 UAS-luciferase, luminescence, 20 h; Potency, µM (top dose mostly 53.6 µM), for inactives: top-dose activity, negative = inhibition, actives largely listed as inhibitors; actives 3.5% (n = 310,000);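 note: Gal4-VP16 expression switched on by copper sulfate through the metallothionein promoter; potency is the fitted concentration of half-maximal effect; % is set by controls: 0 for no effect and ±100 for the full control effect; nearly all actives have a fitted effect of over 50% in size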
p53 reactivation – qHTS assay for re-activators of p53 using a Luc reporter | Potency, µM (doses to about 92.2 µM), for the others: at the top dose activity change, positive = activation, hits mostly activators | actives 0.063% (n = 320,000) | H1299 p53-A138V BP100-luciferase reporter, luminescence, 24 h | AID 504706, 2011; note: potency is the fitted concentration of half-maximal effect; % of control where 0% means no effect; nearly all actives have a fitted effect of over 45% in size
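H1299 (p53-null), stable ts p53-A138V + BP100-Luc; 1000 cells/well, Opti-MEM/10% FBS; cpd 4 pt, 1:5; 24 h, 37 deg C, 5% CO2; detection reagent 10 min RT; luminescence.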
RORgamma inh – qHTS for inhibitors of ROR gamma transcriptional activity; Nuclear receptor ROR-gamma (Mus musculus), P51450; Drosophila S2 Gal4-RORgamma UAS-luciferase reporter, 20 h; Potency, µM (top dose mostly 53.6 µM), inactives show top-dose activity change, negative = inhibition, actives largely listed as inhibitors; actives 5.4% (n = 310,000); AID 2551, 2010; note: potency is the fitted concentration of half-maximal effect; % is set by controls: 0 for no effect and ±100 for the full control effect; nearly all actives have a fitted effect of over 60% in size
Target sequence (P51450 whole entry, looked up, the tested form may be a part): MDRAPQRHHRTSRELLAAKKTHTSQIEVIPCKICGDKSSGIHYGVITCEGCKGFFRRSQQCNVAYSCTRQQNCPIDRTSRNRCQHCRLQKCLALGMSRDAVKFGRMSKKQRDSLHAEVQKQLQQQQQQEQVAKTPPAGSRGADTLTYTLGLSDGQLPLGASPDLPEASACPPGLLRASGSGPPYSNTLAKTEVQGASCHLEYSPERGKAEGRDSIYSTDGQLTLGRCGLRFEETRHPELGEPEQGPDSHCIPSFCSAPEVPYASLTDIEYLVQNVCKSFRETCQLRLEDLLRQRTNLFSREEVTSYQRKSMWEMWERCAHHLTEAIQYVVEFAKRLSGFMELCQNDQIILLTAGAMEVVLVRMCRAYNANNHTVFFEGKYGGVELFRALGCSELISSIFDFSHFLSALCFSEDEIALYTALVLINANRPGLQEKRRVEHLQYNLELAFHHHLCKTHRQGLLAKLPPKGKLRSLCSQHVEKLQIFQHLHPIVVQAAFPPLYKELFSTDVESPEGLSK
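Drosophila Schneider cells stably carrying a metallothionein-driven Gal4 DBD–ROR gamma fusion and a UAS-Photinus luciferase reporter were exposed to compound for 1 hr, then induced with copper sulfate (700 uM final) for 20 hr at ambient temperature before luminescence reading.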
An asterisk follows results filed as active; ? = inconclusive; . = no result shown; [ ] = another dose, or the depositor's remark. Unless noted, calls come from the whole dose curve; as a rule, active = well fitted curve in the direction sought with a large enough effect; inconclusive = small, poorly fitted or top-dose-only effect, or another doubt; inactive = no such curve, though single readings can be large; an effect the other way counts as inactive or inconclusive.

SMILES	CtBP-E1A inh	Six1-Eya2 inh	Gal4-VP16 FLuc	p53 reactivation	RORgamma inh
NC(=O)NCCC1=CCCCC1	9	1	7%	0%	0%
CC(C)NC(=O)NC(=O)CN1c2cccc3cccc(c23)S1(=O)=O	.	-1	-1%	-4%	2%
CC(C)=CCC/C(C)=C/CC/C(C)=C/CO	.	.	4%	.	22%
COc1ccc(CN(C)C(=S)Nc2ccc(Cl)cc2)cc1	-24	0	?	-2%	10µM*
COc1ccc2c(c1)c1ccc3c(c1n2C)C(=O)C=CC3=O	.	-69*	13µM*	-12%	22µM*
O=C(O)CCC/C=C\C[C@@H]1[C@@H](/C=C/[C@@H](O)COc2cccc(C(F)(F)F)c2)[C@H](O)C[C@@H]1O	.	.	-5%	.	1%[10 µM]
Cc1c(Cl)cccc1NC(=S)NCC1COc2ccccc2O1 (configuration not stated)	-2	1	?	-5%	6.3µM*
COc1ccc2oc(C(=O)N(C)CCOc3ccccc3)c(C)c2c1	11	6	?	3%	-9%
O=C(O)CC/C=C\CC[C@H]1[C@@H](N2CCCCC2)[C@@H](O)C[C@@H]1OCc1ccc(-c2ccccc2)cc1	.	.	-4%	.	8%
COc1cccc(CNC(=O)CSc2ccc(-c3ccco3)nn2)c1	-8	-6	-7%	2%	1%
COc1ccc(/C=C/C(=O)c2nc3ccccc3n2CC(=O)c2ccc(OC)cc2)cc1	-9	-8	-8%	-6%	10µM*
CCN1CCN(CCNC(=O)c2ccc3c(c2)N(Cc2ccc(F)cc2)C(=O)/C(=C/c2ccccc2)S3)CC1	-11	-9	?	-8%	16µM*
CCCOCc1ccc(O)c2ncccc12	-94*	-70*	3.5µM*	18%	1.3µM*
CCN(CC)C(=O)c1sc(NC(=O)Cc2ccccc2)c(C#N)c1C	0	3	2%	-15%	6.3µM*
Cc1cc(N2CCN(C)CC2)nc2ccc(NC(=S)N3CCN(c4ccccn4)CC3)cc12	-9	-5	-12%	20%	7%
CCN(CC(=O)NCc1ccc(F)cc1)Cc1nc2ccccc2c(=O)[nH]1	-1	-3	10µM*	-2%	4µM*
Cc1nc2cnc(N(C)C)nc2n(CCc2ccccc2)c1=O	.	.	-3%	.	24%
c1ccc(-c2nnc(-c3ccccn3)nn2)nc1	-91*	-79*	.	.	.
CCOC(=O)Cc1c(C)nc2c(-c3ccccc3)c(C)[nH]n2c1=O	-2	-8	2%	-5%	34%
CC(C)(C)C(=O)NC(=S)Nc1ccccc1F	7	-2	?	?	13µM*
Cn1cc(/C=N/NC(=O)COc2ccccc2[N+](=O)[O-])c2ccccc21	.	-16	13µM*	?	?
CCOC(=O)c1c(S(=O)(=O)N(C)C2CCCCC2)c(C)n(C)c1C	-4	-3	16%	-2%	-2%
COc1ccc(OC)c(NC(=O)CSc2nn3c(=O)c(C)nnc3s2)c1	-88*	?	-4%	-8%	-16%
NC(c1csc(Nc2ncccn2)n1)c1ccccc1Cl (configuration not stated)	-66*	-68*	.	.	.
O=C(O)[C@H]1CN(CCCP(=O)(O)O)CCN1	.	.	-15%	.	5%
SMILES	CtBP-E1A inh	Six1-Eya2 inh	Gal4-VP16 FLuc	p53 reactivation	RORgamma inh
CNC(=S)N1CCc2cc(OC)c(OC)cc2C1	5	6	5%	-5%	-6%
Cc1ccc(NC(=O)CN2C(=O)NC(C)(C3CC3)C2=O)cc1S(=O)(=O)N1CCCCC1 (configuration not stated)	-3	-5	.	-7%	.
COc1ccc(O[C@H]2C=C[C@@H](c3ccccc3)O[C@H]2COC(=O)CC/C(C)=N\OC[C@@H](O)COCc2ccco2)cc1	.	.	-7%[10 µM]	.	39%[10 µM]
CC1(C)Cc2c(sc3ncnc(NNC(=S)NCc4ccccc4)c23)CO1	.	2	3.2µM*	10%	2.2µM*
COc1ccc(CN(Cc2nc3ccccc3c(=O)[nH]2)C(=O)C(C)(C)C)cc1	5	-1	-5%	3%	13µM*
COc1cc(/C=C2\SC(=Nc3ccccc3)N(CCc3c[nH]c4ccccc34)C2=O)ccc1OC(C)C(=O)O (configuration not stated)	-4	-1	?	-18%	1%
CCCn1c(C)nc2cc(Cl)c(N3CCN(c4nc(-c5ccc(C)cc5)cs4)CC3)cc21	-5	-10	?	2%	4.5µM*
O=C(N/N=C/c1ccc(Cl)cc1)c1ccc2nc[nH]c2c1	-4	-5	.	.	.
Cn1cnnc1Sc1ccc(C(=O)OCC(=O)Nc2ccccc2)cc1[N+](=O)[O-]	-1	-2	-14%	6%	-13%[10 µM]
Fc1cccc(-c2n[nH]c(=S)n2-c2ccccc2)c1	.	3	7.9µM*	.	8.9µM*
Cc1cc2c(=Cc3ccc(N(C)C)cc3)c3ccccc3n2[n+]1C	-66*	0	.	.	.
CC(=O)Nc1ccc(S(=O)(=O)N2CCC(c3nnc(-c4ccc(C)cc4)o3)CC2)cc1	-8	-1	?	5%	14µM*
Cc1cc2c(cc1C)NC(c1c(C)n(C)n(-c3ccccc3)c1=O)C1=C(CC(C)(C)CC1=O)N2 (configuration not stated)	24	-2	-29%	31%	13µM*
C=CCNC(=S)NNC(=O)COc1cccc(Cl)c1	0	-2	8.9µM*	0%	1.3µM*
Cc1conc1NC(c1cccs1)c1ccc2cccnc2c1O (configuration not stated)	.	.	5.6µM*	-23%	2.5µM*
COc1ccc(CN(N=O)C2CC(=O)N(c3ccc(OC)cc3)C2=O)cc1 (configuration not stated)	-21	-10	14µM*	1%	?
COc1cccc(-c2nccc(NCc3ccccc3OC)n2)c1	.	.	-1%	.	?
COCCCNC(=O)c1cccn2c(=O)c3cc4ccccc4cc3nc12	-11	?	7%	?	-31%
COc1ccccc1NC(=S)NC(=O)c1ccc(Cn2cc(Br)cn2)cc1	-8	-7	?	3%	7.9µM*
CN(C)c1ncc2nc(-c3cccs3)c(=O)n(CCC#N)c2n1	.	.	-6%	.	-14%
S=c1[nH]nc(CN2CCCCC2)n1-c1ccc(Cl)cc1	3	7	?	0%	7.1µM*
O=c1c2ccccc2oc2ccccc12	.	.	-1%	.	-35%
